What all share (conditions): mRNA level, 48 h; actives raise or lower the signal
Read-out in experiment [1]: adenosine kinase (ADK) gene, ADK (gene 132)
The experiment in a line: LTEA_HepaRG_ADK: Life Technologies and Expression Analysis (LTEA) Assay for adenosine kinase (ADK) gene using HepaRG (AID 2283471). Put shortly: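 Read-out is ADK transcript level measured by qRT-PCR and normalised to three housekeeping genes. Cells are human HepaRG, dosed for 48 h at up to 100 uM in 0.5% DMSO. Gain or loss of signal is fitted against DMSO controls.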

Read-out in experiment [2]: Alpha-fetoprotein (AFP) gene, AFP (gene 174)
The experiment in a line: LTEA_HepaRG_AFP: Life Technologies and Expression Analysis (LTEA) Assay for Alpha-fetoprotein (AFP) gene using HepaRG (AID 2283472). Put shortly:
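AFP transcript measured by TaqMan qRT-PCR with three housekeeping genes for normalization, after 48 h chemical treatment of HepaRG cells (top 100 uM, half-log steps, 0.5% DMSO). Gain or loss fitted against vehicle.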

Read-out in a further experiment: BCL2L11 (gene 10018)
The experiment in a line: LTEA_HepaRG_BCL2L11: Life Technologies and Expression Analysis (LTEA) Assay for Bcl-2 (BCL2L11) gene using HepaRG (AID 2283473). In outline:
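Differentiated human HepaRG cells were exposed 48 h in serum-free induction medium to eight half-log concentrations up to 100 uM in 0.5% DMSO, in duplicate. BCL2L11 mRNA was quantified by TaqMan qRT-PCR, normalized to ACTB, GAPDH and POLR2A; induction or repression fitted versus DMSO.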

Read-out in experiment [3]: Apolipoprotein A-V (APOA5) gene, APOA5 (gene 116519)
The experiment is described as follows: LTEA_HepaRG_APOA5: Life Technologies and Expression Analysis (LTEA) Assay for Apolipoprotein A-V (APOA5) gene using HepaRG (AID 2283474). In outline:
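Differentiated HepaRG cells in serum-free induction medium, exposed 48 h in duplicate to eight half-log concentrations topping at 100 uM (0.5% DMSO). APOA5 mRNA by Fluidigm TaqMan qRT-PCR, normalized to ACTB, GAPDH and POLR2A; bidirectional fit versus DMSO.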

Read-out in experiment [4]: Apoptosis regulator Bcl-2 (Homo sapiens) (UniProt P10415)
The experiment is described as follows: LTEA_HepaRG_BCL2: Life Technologies and Expression Analysis (LTEA) Assay for Bcl-2 gene using HepaRG (AID 2283475). In outline:
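qRT-PCR of BCL2 transcript, normalized to three housekeeping genes (ACTB, GAPDH, POLR2A), after 48 h chemical exposure of HepaRG cells; concentrations top 100 uM with half-log dilutions, 0.5% DMSO vehicle, duplicates; changes up or down fitted relative to vehicle.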

Read-out in experiment [5]: Bcl-2 (BID) gene, BID (gene 637)
The experiment in a line: LTEA_HepaRG_BID: Life Technologies and Expression Analysis (LTEA) Assay for Bcl-2 (BID) gene using HepaRG (AID 2283476). In outline: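 Duplicate 48 h treatments of HepaRG cells in serum-free induction medium spanned 100 uM downward in half-log steps, 0.5% DMSO. Transcript change quantified by qRT-PCR against three housekeeping genes, fitted up or down versus DMSO.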

Read-out in another experiment: Caspase-3 (Homo sapiens) (UniProt P42574)
The experiment in a line: LTEA_HepaRG_CASP3: Life Technologies and Expression Analysis (LTEA) Assay for cysteine-aspartic acid protease (CASP3) using HepaRG (AID 2283477). In outline: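 Differentiated HepaRG cells, plated 48 h, were treated in duplicate in serum-free induction medium for 48 h with eight half-log concentrations up to 100 uM in 0.5% DMSO. CASP3 mRNA measured by qRT-PCR, normalized to ACTB, GAPDH, POLR2A.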

Read-out in experiment [6]: Cytochrome P450 (CYP24A1), CYP24A1 (gene 1591)
The experiment in a line: LTEA_HepaRG_CYP24A1: Life Technologies and Expression Analysis (LTEA) Assay for Cytochrome P450 (CYP24A1) using HepaRG (AID 2283478). In outline: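 HepaRG cells plated 48 h, then exposed in duplicate in serum-free induction medium for 48 h to 8-point half-log series from 100 uM in 0.5% DMSO. CYP24A1 mRNA by Fluidigm qRT-PCR, normalized to ACTB, GAPDH, POLR2A; bidirectional fit versus DMSO.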

Read-out in experiment [7]: Cytochrome P450 (CYP1A2), CYP1A2 (gene 1544)
The experiment is described as follows: LTEA_HepaRG_CYP1A2: Life Technologies and Expression Analysis (LTEA) Assay for Cytochrome P450 (CYP1A2) using HepaRG (AID 2283479). In outline:
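Differentiated human HepaRG cells in serum-free induction medium exposed 48 hours in duplicate to 8 half-log concentrations from 100 uM, 0.5% DMSO. CYP1A2 mRNA quantified by qRT-PCR, normalized to ACTB, GAPDH and POLR2A; bidirectional fitting versus DMSO.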

Read-out in experiment [8]: cysteine-aspartic acid protease (CASP8), CASP8 (gene 841)
The experiment in a line: LTEA_HepaRG_CASP8: Life Technologies and Expression Analysis (LTEA) Assay for cysteine-aspartic acid protease (CASP8) using HepaRG (AID 2283480). Put shortly: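 qRT-PCR readout of CASP8 mRNA, normalized to three housekeeping genes, after 48 h chemical exposure of HepaRG cells; 8-point half-log series, top 100 uM, 0.5% DMSO vehicle. Bidirectional curve fitting against DMSO baseline.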

Read-out in experiment [9]: Cytochrome P450 (CYP2B6), CYP2B6 (gene 1555)
The experiment in a line: LTEA_HepaRG_CYP2B6: Life Technologies and Expression Analysis (LTEA) Assay for Cytochrome P450 (CYP2B6) using HepaRG (AID 2283481). Put shortly:
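Differentiated human HepaRG cells in serum-free induction medium, dosed in duplicate for 48 h over 8 half-log concentrations topping at 100 uM (0.5% DMSO). CYP2B6 mRNA measured by TaqMan qRT-PCR, normalized to ACTB, GAPDH, POLR2A; bidirectional fit versus DMSO.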

Read-out in experiment [10]: Cytochrome P450 2C19 (Homo sapiens) (UniProt P33261)
The experiment is described as follows: LTEA_HepaRG_CYP2C19: Life Technologies and Expression Analysis (LTEA) Assay for CYP2C19 using HepaRG (AID 2283482). Put shortly:
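Differentiated HepaRG cells in serum-free induction medium exposed 48 h in duplicate, 8 concentrations from 100 uM by half-log steps in 0.5% DMSO. CYP2C19 mRNA measured by TaqMan qRT-PCR, normalized to ACTB, GAPDH, POLR2A. Bidirectional fit versus DMSO.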

Read-out in a further experiment: CYP2C8 (gene 1558)
The experiment in a line: LTEA_HepaRG_CYP2C8: Life Technologies and Expression Analysis (LTEA) Assay for CYP2C8 using HepaRG (AID 2283483). Put shortly: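 HepaRG (human liver line), 48 h chemical exposure, 8-pt half-log series from 100 uM, 0.5% DMSO vehicle. Readout: CYP2C8 transcript by qRT-PCR, housekeeping-normalized. Bidirectional fit vs DMSO baseline.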

Read-out in the next experiment: CYP2C9 (gene 1559)
The experiment in a line: LTEA_HepaRG_CYP2C9: Life Technologies and Expression Analysis (LTEA) Assay for CYP2C9 using HepaRG (AID 2283484). In outline: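 HepaRG, 48 h dosing, 8-pt half-log series, top 100 uM, 0.5% DMSO vehicle. Read-out: CYP2C9 transcript by TaqMan qRT-PCR, housekeeping-normalized (ACTB/GAPDH/POLR2A). Gain or loss fitted vs DMSO baseline.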

Read-out in the next experiment: CYP2E1 (gene 1571)
The experiment is described as follows: LTEA_HepaRG_CYP2E1: Life Technologies and Expression Analysis (LTEA) Assay for CYP2E1 using HepaRG (AID 2283485). Put shortly:
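CYP2E1 transcript measured by Fluidigm qRT-PCR against three housekeeping genes in human HepaRG cells treated 48 h (top 100 uM, half-log steps, 0.5% DMSO vehicle). Gain or loss fitted relative to DMSO baseline.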

Read-out in another experiment: CYP4A11 (gene 1579)
The experiment in a line: LTEA_HepaRG_CYP4A11: Life Technologies and Expression Analysis (LTEA) Assay for CYP4A11 using HepaRG (AID 2283486). Put shortly: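 Differentiated HepaRG cells, 48 h after plating, exposed in duplicate for 48 h to 8 half-log concentrations up to 100 uM in 0.5% DMSO in serum-free induction medium. CYP4A11 mRNA measured by TaqMan qRT-PCR, normalized to ACTB, GAPDH and POLR2A.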

Read-out in experiment [11]: Cytochrome P450 3A4 (Homo sapiens) (UniProt P08684)
The experiment in a line: LTEA_HepaRG_CYP3A4: Life Technologies and Expression Analysis (LTEA) Assay for CYP3A4 using HepaRG (AID 2283487). In outline:
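HepaRG, 48 h exposure, 8-pt CRC from 100 uM (half-log), 0.5% DMSO, duplicates; serum-free induction medium. Readout: CYP3A4 mRNA, qRT-PCR, ACTB/GAPDH/POLR2A normalization. Bidirectional fit vs DMSO.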

Read-out in experiment [12]: DNA damage-inducible transcript 3 (DDIT3), DDIT3 (gene 1649)
The experiment is described as follows: LTEA_HepaRG_DDIT3: Life Technologies and Expression Analysis (LTEA) Assay for DNA damage-inducible transcript 3 (DDIT3) using HepaRG (AID 2283488). Put shortly: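 DDIT3 transcript was quantified by qRT-PCR with ACTB/GAPDH/POLR2A normalization after 48 h chemical treatment of differentiated HepaRG cells in 0.5% DMSO. Dosing was eight-point, half-log, top 100 uM, duplicate wells. Curves fitted bidirectionally versus DMSO.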

Read-out in experiment [13]: Pro-epidermal growth factor (Homo sapiens) (UniProt P01133)
The experiment is described as follows: LTEA_HepaRG_EGF: Life Technologies and Expression Analysis (LTEA) Assay for Epidermal growth factor (EGF) using HepaRG (AID 2283489). In outline:
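HepaRG cells (~100,000/well, 48 h pre-culture) exposed in duplicate for 48 h in serum-free induction medium to 8 half-log concentrations up to 100 uM in 0.5% DMSO. EGF mRNA by qRT-PCR, normalized to ACTB/GAPDH/POLR2A; bidirectional fit versus DMSO.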

Read-out in experiment [14]: Early growth response protein 1 (EGR1) transcription factor, EGR1 (gene 1958)
The experiment is described as follows: LTEA_HepaRG_EGR1: Life Technologies and Expression Analysis (LTEA) Assay for Early growth response protein 1 (EGR1) transcription factor using HepaRG (AID 2283490). In outline: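 HepaRG, 48 h exposure, 8-pt half-log series from 100 uM, 0.5% DMSO vehicle; EGR1 transcript by TaqMan qRT-PCR (Fluidigm array), housekeeping-normalized; bidirectional fit relative to DMSO baseline.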

The source made the active and inactive calls. How the source made its calls: active means hit-call score of the fitted dose curve at least 0.9, where 1 is the maximum; inactive means score below 0.9.

As usually defined, the AC50 is the concentration giving half of the maximal activity seen.

Sequence of Caspase-3 (Homo sapiens) (P42574 whole entry, looked up): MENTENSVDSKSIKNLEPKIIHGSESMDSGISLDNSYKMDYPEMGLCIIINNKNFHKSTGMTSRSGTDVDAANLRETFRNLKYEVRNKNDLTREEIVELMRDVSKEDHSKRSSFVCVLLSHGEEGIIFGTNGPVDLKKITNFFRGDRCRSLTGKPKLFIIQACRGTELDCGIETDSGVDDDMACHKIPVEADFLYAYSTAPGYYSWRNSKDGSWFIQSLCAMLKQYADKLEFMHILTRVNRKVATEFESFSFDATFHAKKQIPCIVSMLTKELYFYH
Sequence of Cytochrome P450 3A4 (Homo sapiens) (P08684 whole entry, looked up): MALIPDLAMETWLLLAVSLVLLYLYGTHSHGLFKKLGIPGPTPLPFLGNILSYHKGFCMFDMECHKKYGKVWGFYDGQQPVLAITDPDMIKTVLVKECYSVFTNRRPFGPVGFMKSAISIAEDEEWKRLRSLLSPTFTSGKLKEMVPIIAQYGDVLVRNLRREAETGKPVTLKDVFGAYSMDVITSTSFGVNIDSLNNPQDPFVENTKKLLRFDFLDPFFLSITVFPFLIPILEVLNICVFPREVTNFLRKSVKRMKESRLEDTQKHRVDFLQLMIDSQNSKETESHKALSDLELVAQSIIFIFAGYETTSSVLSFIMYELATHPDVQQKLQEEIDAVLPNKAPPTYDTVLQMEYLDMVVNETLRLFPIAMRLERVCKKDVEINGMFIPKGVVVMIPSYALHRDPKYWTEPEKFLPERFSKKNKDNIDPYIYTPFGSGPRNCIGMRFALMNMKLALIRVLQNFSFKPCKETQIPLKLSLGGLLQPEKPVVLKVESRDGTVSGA
Sequence of Apoptosis regulator Bcl-2 (Homo sapiens) (P10415 whole entry, looked up): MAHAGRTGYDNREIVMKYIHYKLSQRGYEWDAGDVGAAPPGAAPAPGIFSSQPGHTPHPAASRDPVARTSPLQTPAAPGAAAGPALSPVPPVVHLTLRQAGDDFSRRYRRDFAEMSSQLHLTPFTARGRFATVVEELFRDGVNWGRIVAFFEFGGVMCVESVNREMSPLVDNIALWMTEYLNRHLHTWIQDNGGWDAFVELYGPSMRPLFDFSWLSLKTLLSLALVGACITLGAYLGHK
Sequence of Cytochrome P450 2C19 (Homo sapiens) (P33261 whole entry, looked up): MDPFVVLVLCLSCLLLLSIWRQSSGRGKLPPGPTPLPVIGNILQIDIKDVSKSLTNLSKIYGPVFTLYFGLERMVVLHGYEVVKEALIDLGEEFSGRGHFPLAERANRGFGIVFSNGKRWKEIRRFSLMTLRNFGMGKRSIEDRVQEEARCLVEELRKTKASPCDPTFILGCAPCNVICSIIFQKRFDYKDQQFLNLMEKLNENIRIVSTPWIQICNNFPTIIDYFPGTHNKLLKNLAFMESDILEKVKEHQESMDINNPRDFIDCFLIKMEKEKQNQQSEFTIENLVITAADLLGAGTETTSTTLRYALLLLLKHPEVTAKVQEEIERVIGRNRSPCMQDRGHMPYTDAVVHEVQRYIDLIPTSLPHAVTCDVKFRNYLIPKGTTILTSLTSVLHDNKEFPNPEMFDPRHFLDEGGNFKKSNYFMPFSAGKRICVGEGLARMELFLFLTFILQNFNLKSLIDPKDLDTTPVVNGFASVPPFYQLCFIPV

With `Cc1oc(-c2ccccc2)nc1CCOc1ccc(C[C@H](Nc2ccccc2C(=O)c2ccccc2)C(=O)O)cc1`, the AC50 in experiment [1] is 30.5 µM (active); with BCL2L11 (gene 10018), 84.6 µM (active); in experiment [5], 75.6 µM (active); with Caspase-3 (Homo sapiens), 32.7 µM (active); in [7], 27.2 µM (active); in experiment [8], 32.1 µM (active). The AC50 was 18.5 µM (active) in experiment [9]; 23.3 µM (active) in experiment [10]; 25.2 µM (active) with CYP2C8 (gene 1558); 22.5 µM (active) with CYP2C9 (gene 1559); 17.1 µM (active) with CYP2E1 (gene 1571); 28.1 µM (active) with CYP4A11 (gene 1579). Further, the half-maximal activity concentration (AC50) was 12.7 µM (active) in [11], 14.1 µM (active) in experiment [12], 24.9 µM (active) in [13] and 87.9 µM (active) in experiment [14]. Besides, the outcome in experiment [2], in experiment [3], in [4] and in experiment [6] was inactive.

Regarding `c1ccc2c(c1)Cc1ccccc1-2`, the molecule was called inactive (in [1]; in experiment [2]; with BCL2L11 (gene 10018); in [3]; in experiment [4]; in [5]). The result (with Caspase-3 (Homo sapiens); in [6]; in experiment [7]; in [8]; in experiment [10]; with CYP2C8 (gene 1558)) was inactive. Further, the result (with CYP2C9 (gene 1559); with CYP2E1 (gene 1571); in the experiment with CYP4A11 (gene 1579); in [11]; in experiment [12]; in [13]) was inactive. The molecule was classed as inactive in experiment [14]. For the same molecule, the half-maximal activity concentration (AC50) in experiment [9] is 31.9 µM (active).

For `CCC(C)(C)C1CCC(O)CC1` (stereo not given), the molecule was classed as inactive (in experiment [1]; in experiment [2]; with BCL2L11 (gene 10018); in [3]; in experiment [4]; in [5]). Besides, the molecule was classed as inactive (with Caspase-3 (Homo sapiens); in [6]; in [7]; in experiment [8]; in experiment [10]; with CYP2C8 (gene 1558)). Further, the molecule was classed as inactive (in the experiment with CYP2C9 (gene 1559); with CYP2E1 (gene 1571); with CYP4A11 (gene 1579); in [11]; in [12]; in experiment [13]). In addition, the call in [14] was inactive. Further, the half-maximal activity concentration (AC50) in experiment [9] was 16 µM (active).

These data come from PubChem BioAssay (EPA / NIEHS).
